Measured values published in the supplement of paper PMC8183993.
Counter-ions that a name gives are not always drawn. ± gives the standard deviation of the averaged measurements. In all, about 3,100 compounds were measured (“mean cytoplasmic OPP incorporation (global translation) relative to DMSO”: median about 100, lowest 2% from about 56 on). What follows is part of a selection rich in the lowest values, with near analogues and random picks from the rest.

Tested on: U2OS
Experiment: mean cytoplasmic OPP incorporation (global translation) relative to DMSO (% of DMSO); higher = more protein synthesis
Details: 10 µM; 24 h
Description: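 Primary image-based screen in U2OS cells: compounds at 10 uM for 24 h, then a 1 h o-propargyl-puromycin (OPP) pulse, click labelling, and high-throughput microscopy. Mean cytoplasmic OPP intensity and nuclei count were normalised to DMSO wells within each plate (DMSO = 100) and averaged over triplicate plates.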

Row | Structure (SMILES) | mean cytoplasmic OPP incorporation
1 | C[C@H](CC[C@@H]1OC1(C)C)[C@H]1CC[C@H]2[C@@H]3CC=C4C[C@@H](O)CC[C@]4(C)[C@H]3CC[C@]12C [24(S),25-Epoxycholesterol] | 112
2 | Cc1ccc(NC(=O)C(C)C)cc1C1CCN(Cc2ccc(Oc3ccc(F)c(F)c3)cc2)CC1 | 108
3 | CC[C@H](C)[C@H](N)C1=N[C@H](C(=O)N[C@@H](CC(C)C)C(=O)N[C@H](CCC(=O)[O-])C(=O)N[C@H](C(=O)N[C@H]2CCCCNC(=O)[C@H](CC(N)=O)NC(=O)[C@@H](CC(=O)[O-])NC(=O)[C@H](Cc3cnc[nH]3)NC(=O)[C@@H](Cc3ccccc3)NC(=O)[C@H]([C@@H](C)CC)NC(=O)[C@@H](CCCN)NC2=O)[C@@H](C)CC)CS1.[Zn+2] [Bacitracin zinc] | 107
4 | CCCC(CCC)C(=O)NO [Valproic acid hydroxamate] | 110
5 | CCOc1ccccc1OCC1CNCCO1 (stereo not given) [Viloxazine hydrochloride] | 87.8
6 | COc1cc(OC)c(NC(=O)Nc2cc(C)on2)cc1Cl | 103
7 | Cc1cnc(NC(=O)Nc2cc(Br)c(C)cc2OC[C@@H]2CNCCO2)cn1 | 45.6
8 | CC(=O)OCCN1C(=O)c2c(C)nc3ccc(S(=O)(=O)N4CCOCC4)cc3c2C1=O [Ivachtin] | 105
9 | CCOC(=O)C1=CN(Cc2ccccc2)C=C(C(=O)OCC)C1c1ccccc1 | 99.2
10 | Nc1ncn(C2CC(O)C(CO)O2)c(=O)n1 (stereo not given) [5-Aza-2-deoxycytidine] | 94.5
11 | CCCn1c(=O)c2[nH]c(-c3ccccc3)nc2n(CCC)c1=O [1,3-Dipropyl-8-phenylxanthine] | 99.1
12 | CCCn1c(=O)c(C)cn2nc(N)nc12 | 104
13 | CCCC[C@@H](C=O)NC(=O)OC(C)(C)C | 101
14 | CC1=C(/C=C/C(C)=C/C=C/C(C)=C/C(=O)O)C(C)(C)CCC1O (stereo not given) [4-Hydroxyretinoic acid] | 101
15 | COC(=O)[C@]12CCC(C)(C)C[C@H]1[C@H]1C(=O)C=C3[C@@]4(C)C=C(C#N)C(=O)C(C)(C)[C@@H]4CC[C@@]3(C)[C@]1(C)CC2 [Bardoxolone Methyl] | 25.6
16 | N[C@@H](Cc1cc(I)c(Oc2ccc(O)cc2)c(I)c1)C(=O)O [3,5-Diiodo-L-thyronine] | 103
17 | CC(C)[C@H](C(=O)Nc1ccc(C(=O)NO)cc1)c1ccccc1 | 53
18 | CC(=O)Nc1ccccc1 [Acetanilide (Antifebrin)] | 102
19 | CCN(CC)Cc1ccc2cc(COC(=O)Nc3ccc(C(=O)NO)cc3)ccc2c1 [ITF2357 (Givinostat)] | 104
20 | COc1ccc(CN2C(=O)C(=O)c3cc(OC(F)(F)F)ccc32)cc1 | 102
21 | CC(C)Oc1ccc2c(=O)c3cc(C(=O)O)ccc3oc2c1 | 102
22 | O=[N+]([O-])c1ccccc1S(=O)(=O)NCC1CCC(CNCC2CCc3ccccc3C2)CC1 (stereo not given) [NTNCB hydrochloride] | 114
23 | CC(C)NCCN(C(C)C)S(=O)(=O)c1ccc(Cl)cc1Cl | 95.9
24 | O=C1c2c(O)ccc(O)c2C(=O)c2c(NCCNCCO)ccc(NCCNCCO)c21 [Mitoxantrone dihydrochloride] | 20.9
25 | C[N+](C)([O-])CCNc1ccc(NCC[N+](C)(C)[O-])c2c1C(=O)c1c(O)ccc(O)c1C2=O [Banoxantrone dihydrochloride] | 87.9

Row | Structure (SMILES) | mean cytoplasmic OPP incorporation
26 | O=C1c2ccccc2C(=O)c2c(NCCc3ccc(O)cc3)ccc(NCCc3ccc(O)cc3)c21 | 120
27 | CC(C)SC(=N)N [S-Isopropylisothiourea hydrobromide] | 102
28 | CCCS(=O)(=O)c1nc(NC2CC2)cc(-c2ccc3c(ccn3C3CC(C)(C)NC(C)(C)C3)c2)n1 | 21.1
29 | C=C1C(=O)O[C@@H](CCC)[C@@H]1C(=O)O [Butyrolactone 3] | 100
30 | C[C@H](NC(=O)[C@@H]1CCCN1C(=O)[C@@H]1CCCN1C(=O)[C@@H](O)[C@H](N)Cc1ccccc1)C(N)=O [Apstatin] | 101
31 | C[C@H](NC(=O)/C(C#N)=C/c1cccc(Br)n1)c1ccccc1 | 56.2 ± 5.9
32 | CCC[C@H](NC(=O)/C(C#N)=C/c1cccc(Br)n1)c1ccccc1 | 27.2
33 | C[C@H](NC(=O)/C(C#N)=C/c1ccc(O)c(O)c1)c1ccccc1 [Tyrphostin B44, (+) enantiomer] | 96
34 | O=C(c1ccc(Cl)cc1Cl)n1nnc2ccccc21 | 111
35 | CCCc1cc(C)[nH]c(=O)c1CNC(=O)c1cc(-c2ccnc(N3CCN(C)CC3)c2)cc2c1cnn2C(C)C | 112
36 | CC(=O)NCCc1c(Cc2ccccc2)[nH]c2ccccc12 [Luzindole] | 103
37 | O=C(/C=C/c1cccc(S(=O)(=O)Nc2ccccc2)c1)NO [Belinostat (PXD101)] | 65.5
38 | Cc1[nH]c2ccccc2c1CCNCc1ccc(/C=C/C(=O)NO)cc1 [Panobinostat] | 51.6
39 | CCCCCCCCCCCCCCCC(=O)C1=C(O)[C@@H](CO)OC1=O | 104
40 | N[C@H](C(=O)O)[C@H](OCc1ccccc1)C(=O)O (racemic) | 103
41 | CCS(=O)(=O)c1cccc(-c2cc(C(=O)NC3CCN(C)CC3)c(C)c3[nH]c4ncc(C)cc4c23)c1 | 46.8
42 | COc1cc(C(=O)NC(=S)Nc2cccc(NC(=O)c3ccccc3)c2)cc(OC)c1OC | 117
43 | CN(C)c1nc(N)c(C(=O)Nc2cccnc2)nc1Cl [ACDPP hydrochloride] | 97.2
44 | CN1CCC(c2c(O)cc(O)c3c(=O)cc(-c4ccccc4Cl)oc23)C(O)C1 (stereo not given) [Flavopiridol (Alvocidib) HCl] | 58.4
45 | Cc1cc2c(cc1C1(c3ccc(C(=O)O)cn3)CC1)C(C)(C)CCC2(C)C | 109
46 | COc1cc(NC(C)CCCN)c2ncccc2c1 (stereo not given) [Primaquine diphosphate] | 36.1
47 | C/C(=N\NC(=O)C1C(=O)NCC1c1ccccc1)c1cccc(Br)c1 (stereo not given) | 102
48 | O=C(O)c1cc(O)ccc1O [Gentisic acid] | 101
49 | CC(=O)N[C@@H](CSCC=C(C)CCC=C(C)CCC=C(C)C)C(=O)O [Acetyl-S-farnesyl-L-cysteine] | 123
50 | OCC1OC(n2cnc3c(NC4CCCC4)nc(Cl)nc32)C(O)C1O (stereo not given) [2-Chloro-N6-cyclopentyladenosine] | 116
